Measured values taken from PubChem BioAssay (Tox21).
Several values for one entry are separate records, joined by “and”; a condition that tells them apart may be missing. Identical values can stand only once. Results filed as inconclusive are left out. Activity calls are given as the source filed them. Unless noted, the call rests on the fitted dose curve; in most records, active means well fitted curve in the direction sought with a large enough effect in the repeat runs; inconclusive means weak or mixed curves; inactive means no such curve, though single readings can be large; an effect the other way counts as inactive or inconclusive.

Tests used:
[1] = qHTS assay to identify small molecule agonists of the RXR signaling pathway - cell viability counter screen (AID 1159529); further: series mostly up to about 77 µM; nearly all actives have a fitted effect of over 50% in size
In short: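 Cell viability is measured by CellTiter-Glo luminescence, 30 min at room temperature, in wells already read for beta-lactamase. Engineered HEK 293T cells (RXR-alpha-UAS-bla) are dosed 16 hr at 37 C. Tetraoctyl ammonium bromide serves as positive control.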

[2] = qHTS assay to identify small molecule antagonists of the retinoic acid receptor (RAR) signaling pathway (AID 1159552; further: nearly all actives have a fitted effect of over 50% in size)
In short: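 Quantitative HTS in C3RL4 RARE-luciferase reporter cells. Compounds were added with 1 uM (final) retinol; luminescence was read after 6 hr.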

[3] = qHTS assay to identify small molecule agonists of the retinoic acid receptor (RAR) signaling pathway (AID 1159553); further: potency means the concentration at half of the fitted maximal effect
In short: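 Cell line C3RL4, RARE luciferase reporter. Treatment: compounds in DMSO, 6 hr, 37 C, 5% CO2, after overnight plating. Detection: luminescence, 30 min RT after reagent.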

[4] = qHTS assay to identify small molecule antagonists of the estrogen related receptor (ERR) signaling pathway from Tox21 library - cell viability counter screen (AID 1224834); further: nearly all actives have a fitted effect of over 30% in size
In short: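 Viability readout (CellTiter-Fluor fluorescence, 30 min at 37 C) multiplexed with the ERR assay; cells treated 17.5 h at 37 C with compounds delivered in DMSO.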

[5] = biological target: Luciferin 4-monooxygenase (Photinus pyralis) (UniProt P08659); assay: qHTS assay to identify small molecule inhibitors of firefly luciferase (AID 1224835); further: nearly all actives have a fitted effect of over 25% in size; further: potency means the concentration at half of the fitted maximal effect
Luciferin 4-monooxygenase (Photinus pyralis), sequence (P08659 whole entry, looked up): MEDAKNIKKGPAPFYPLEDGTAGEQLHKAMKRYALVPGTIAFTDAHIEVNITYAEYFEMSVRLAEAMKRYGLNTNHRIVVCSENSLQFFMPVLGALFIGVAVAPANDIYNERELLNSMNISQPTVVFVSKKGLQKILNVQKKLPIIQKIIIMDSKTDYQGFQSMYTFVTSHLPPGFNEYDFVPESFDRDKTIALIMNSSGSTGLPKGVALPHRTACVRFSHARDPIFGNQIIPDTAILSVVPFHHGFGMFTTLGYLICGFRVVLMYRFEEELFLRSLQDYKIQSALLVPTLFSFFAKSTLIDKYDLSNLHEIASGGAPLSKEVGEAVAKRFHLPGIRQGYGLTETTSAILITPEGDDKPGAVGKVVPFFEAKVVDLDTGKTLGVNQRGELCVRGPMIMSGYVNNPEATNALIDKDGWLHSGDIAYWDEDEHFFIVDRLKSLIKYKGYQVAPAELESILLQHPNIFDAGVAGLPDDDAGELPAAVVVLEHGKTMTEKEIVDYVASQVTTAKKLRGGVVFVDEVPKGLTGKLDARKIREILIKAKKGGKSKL
In short: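 Inhibition of purified Photinus luciferase is measured by luminescence. Substrate levels (D-luciferin, ATP) sit at their KM values. Each compound is tested in a concentration series.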

[6] = qHTS assay to identify small molecule agonists of the constitutive androstane receptor (CAR) signaling pathway - cell viability counter screen (AID 1224836); further: series mostly up to about 92 µM; nearly all actives have a fitted effect of over 45% in size
In short: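 Counter screen multiplexed with the CAR reporter readout: HepG2 cells co-transfected with hCAR and the CYP2B6-2.2kb construct receive a 15-concentration compound series and 0.75 uM PK11195 (final), then CellTiter-Fluor fluorescence is read after 23 h.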

[7] = qHTS assay to identify small molecule antagonists of the constitutive androstane receptor (CAR) signaling pathway - cell viability counter screen (AID 1224837); further: series mostly up to about 92 µM; nearly all actives have a fitted effect of over 45% in size
In short: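 Fluorescence from CellTiter-Fluor served as the viability signal. Human hepatoma HepG2 cells stably bearing hCAR and CYP2B6-2.2kb received compound plus CITCO (50 nM final) for 23 hr.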

[8] = biological target: Nuclear receptor subfamily 1 group I member 3 (Homo sapiens) (UniProt Q14994); assay: qHTS assay to identify small molecule antagonists of the constitutive androstane receptor (CAR) signaling pathway (AID 1224838);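 further: HepG2 cells stably expressing hCAR with CYP2B6 luciferase reporter stimulated by CITCO; nearly all actives have a fitted effect of over 40% in size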
Nuclear receptor subfamily 1 group I member 3 (Homo sapiens), sequence (Q14994 whole entry, looked up): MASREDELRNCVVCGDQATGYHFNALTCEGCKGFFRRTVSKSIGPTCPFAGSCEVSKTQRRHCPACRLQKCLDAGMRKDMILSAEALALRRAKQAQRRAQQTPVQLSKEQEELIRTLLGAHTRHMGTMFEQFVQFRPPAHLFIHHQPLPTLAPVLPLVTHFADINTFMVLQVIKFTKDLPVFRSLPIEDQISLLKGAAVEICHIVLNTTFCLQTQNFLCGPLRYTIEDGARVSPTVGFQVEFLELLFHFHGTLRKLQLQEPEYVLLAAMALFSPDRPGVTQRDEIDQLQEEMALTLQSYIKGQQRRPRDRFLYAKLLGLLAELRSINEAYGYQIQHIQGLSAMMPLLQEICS
In short: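 Quantitative HTS in double-stable HepG2-CYP2B6-hCAR cells. After 4 h plating, cells get compound (15 concentrations) and CITCO at 50 nM final, incubate 24 h at 37 C, then ONE-Glo luminescence is read.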

[9] = qHTS assay to identify small molecule antagonists of the estrogen related receptor signaling pathway with the pleiotropic PPARgamma coactivator (PGC) from Tox21 10K library - cell viability counter screen (AID 1224840; active means well fitted cell-killing curve with a large enough effect in the repeat runs, not every such curve was filed as active; further: nearly all actives have a fitted effect of over 40% in size)
In short: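 Compounds in DMSO, alongside positive and negative controls, were pinned onto PGC/ERR cells (2,000 per well). Exposure lasted 17.5 hours at 37 C, followed by a 30-minute CellTiter-Fluor incubation and fluorescence reading.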

[10] = qHTS assay to identify small molecule antagonists of the estrogen related receptor signaling pathway with the pleiotropic PPARgamma coactivator (PGC) from Tox21 10K library (AID 1224841; call rule not given here; further: actives are mostly falling curves and most rising ones were filed inactive; nearly all actives have a fitted effect of over 50% in size; further: potency means the concentration at half of the fitted maximal effect)
In short: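 Compound exposure ran 18 hours at 37 C in PGC/ERR cells (2,000/well) that had first rested 6 hours in a 37 C/5% CO2 incubator. Luciferase activity was then detected with One-Glo after a 30-minute room-temperature step.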

[11] = qHTS assay to identify small molecule agonists of the estrogen related receptor signaling pathway with the pleiotropic PPARgamma coactivator (PGC) from Tox21 10K library (AID 1224842); further: nearly all actives have a fitted effect of over 15% in size; further: potency means the concentration at half of the fitted maximal effect
In short: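 Luminescence from One-Glo (30 min, room temperature) measured after PGC/ERR cells had 18 h at 37 C with pinned compound (23 nL in DMSO). Cells had been seeded at 2,000 per well and pre-incubated 6 h.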

[12] = biological target: Thyrotropin receptor (Homo sapiens) (UniProt P16473); assay: qHTS assay to identify small molecule agonists of the thyroid stimulating hormone receptor (TSHR) signaling pathway (AID 1224843; calls by dose curve; further: nearly all actives have a fitted effect of over 45% in size)
Thyrotropin receptor (Homo sapiens), sequence (P16473 whole entry, looked up): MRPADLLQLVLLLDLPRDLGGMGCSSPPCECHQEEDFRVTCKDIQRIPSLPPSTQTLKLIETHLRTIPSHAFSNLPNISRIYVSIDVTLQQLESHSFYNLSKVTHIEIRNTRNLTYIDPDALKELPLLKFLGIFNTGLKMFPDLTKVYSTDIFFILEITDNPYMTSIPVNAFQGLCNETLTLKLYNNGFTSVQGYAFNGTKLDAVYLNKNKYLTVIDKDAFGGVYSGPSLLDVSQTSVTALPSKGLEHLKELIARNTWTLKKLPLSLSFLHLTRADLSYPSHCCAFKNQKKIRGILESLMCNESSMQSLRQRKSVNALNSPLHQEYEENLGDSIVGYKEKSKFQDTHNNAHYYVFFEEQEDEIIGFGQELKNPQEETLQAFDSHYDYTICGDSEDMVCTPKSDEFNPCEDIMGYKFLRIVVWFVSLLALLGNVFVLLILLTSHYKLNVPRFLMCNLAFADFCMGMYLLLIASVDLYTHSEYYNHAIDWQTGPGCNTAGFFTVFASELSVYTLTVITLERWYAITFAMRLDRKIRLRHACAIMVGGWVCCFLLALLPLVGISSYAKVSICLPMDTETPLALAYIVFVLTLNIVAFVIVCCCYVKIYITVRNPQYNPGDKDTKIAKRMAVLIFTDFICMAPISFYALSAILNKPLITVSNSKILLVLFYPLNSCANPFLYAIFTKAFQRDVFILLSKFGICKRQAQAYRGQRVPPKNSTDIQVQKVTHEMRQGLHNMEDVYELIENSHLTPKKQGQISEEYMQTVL
In short: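 HEK293 cells stably bearing the thyrotropin receptor were plated at 800 cells/well and challenged with compound (30 min, RT). Accumulated cAMP was quantified via cAMP-d2 competing for cryptate-tagged antibody.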

[13] = qHTS assay to identify small molecule antagonists of the retinoid acid receptor (RAR) signaling pathway - cell viability counter screen (AID 1159551); further: nearly all actives have a fitted effect of over 35% in size
In short: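 Following overnight attachment, C3RL4 reporter cells received DMSO-dissolved compounds and then retinol (1 uM final). Six hours later at 37 C, ATP content was measured by CellTiter-Glo luminescence.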

[14] = biological target: Nuclear receptor subfamily 1 group I member 3 (Homo sapiens) (UniProt Q14994); assay: qHTS assay to identify small molecule agonists of the constitutive androstane receptor (CAR) signaling pathway (AID 1224839); further: series mostly up to about 92 µM; nearly all actives have a fitted effect of over 15% in size
In short: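 A 15-concentration quantitative screen uses HepG2 cells co-transfected stably with human CAR and CYP2B6-2.2kb reporter. Treatment lasts 24 h with 0.75 uM PK11195 final present; ONE-Glo luminescence is the signal.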

Measured: Potency

N#CC(C#N)=C(C#N)C#N
active: [10] 1.8 µM
inactive: [1] | [2] | [3] | [4] | [5] | [6] | [7] | [8] | [9] | [11] | [12]

O=C1NC(=O)C(=O)C(=O)N1
inactive: [1] | [3] | [4] | [5] | [6] | [7] | [9] | [12]

CCOC(=O)c1cn2nc(OP(=S)(OCC)OCC)cc2nc1C
active: [10] 43.3 µM
inactive: [1] | [2] | [5] | [6] | [7] | [9] | [11]

C[N+](C)(C)CCOC(=O)C(O)(c1ccccc1)c1ccccc1
inactive: [1] | [3] | [4] | [5] | [6] | [7] | [9]

CCCCCCCCP(=O)(O)O
inactive: [1] | [2] | [3] | [4] | [5] | [6] | [7] | [9] | [12]

O=C(NCNC(=O)NC1C(=O)NC(=O)N1CO)NC1C(=O)NC(=O)N1CO (stereo not given)
inactive: [1] | [2] | [3] | [4] | [5] | [9] | [10] | [11] | [12]

C[C@H]1O[C@H](OC2[C@@H](O)[C@@H](O)C(O)[C@H](O)[C@H]2O)[C@@H](N)C[C@@H]1N=C(N)C(=O)O (stereo not given in full)
inactive: [1] | [2] | [3] | [4] | [5] | [6] | [7] | [9] | [12]

CCCBr
inactive: [1] | [3] | [4] | [5] | [6] | [7] | [9] | [12]

Nc1ccccc1C(=O)OCCc1ccccc1
active: [3] 173 nM and 122 nM | [5] 897 nM and 796 nM | [11] 1.09 µM and 1.37 µM
inactive: [1] | [2] | [6] | [7] | [9] | [10]

Cc1nnc(-c2ccccc2)c(=O)n1N
inactive: [13] | [2] | [3] | [4] | [5] | [6] | [7] | [8] | [14] | [9] | [12]
